What follows are sequences tested on RARa homodimer (NR concentration 270 nM) (assay: PBM binding z-score (relative to random genomic background probes); higher = stronger binding; sequences stand for … in GC…GCGATTGACAGCGTAGAATGAAGG).
How it was run: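 Probes were double-stranded and carried 34-nt variable regions with direct-repeat seeds, single-nucleotide variants, half-site ablations and random human genomic background sequences, printed on custom Agilent 4×180K protein-binding microarrays. Arrays were incubated 1 h with ligand-free nuclear receptor dimers in PBS pH 7.4, 2% milk, 0.02% Triton X-100, 1 mM DTT, 0.2 mg/mL BSA and 0.4 mg/ml salmon testes DNA. Antibodies against each partner (one per run) detected binding, and scanned fluorescence was regression-normalized. Binding z-scores use the random background probes as reference.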
In the case of CGATCTAGGTCACCAGGACAGTGAAGAGGTTGGA, the PBM binding z-score is reported as -0.0617.
CGAACTAGATCACCAGGACAGTGAAGAGGTTGGA gave a PBM binding z-score of -0.196.
In the case of CGAACTAGGTCACCTGGACAGTGAAGAGGTTGGA, the PBM binding z-score is reported as -0.115.
In the case of ATATGTAGGTTAGGGTCTTTCAGAAAGTAGGGAA, the PBM binding z-score is reported as 1.44.
Sequence CGAACTAGGTCAAAGGACAGTGGAAGGCGACGTA has a PBM binding z-score of 0.262.
Sequence CGAACTAGGTCACCAGGACAGTGCAGAGGTTGGA has a PBM binding z-score of 0.578.
In the case of CGAACTAGGTCAAAGGACAGTGATAGGCGACGTA, the PBM binding z-score is reported as 0.153.
ATATGTAGGTTAGTGTCATTCAGAAAGTAGGGAA showed a PBM binding z-score of 2.19.
For CGTACTAGGTCACCAGGACAGTGAAGAGGTTGGA, the PBM binding z-score was 0.557.
For ATATGTAGGTTAGGCTCATTCAGAAAGTAGGGAA, the PBM binding z-score was 0.657.
In the case of ATATGCAGGTTAGGGTCATTCAGAAAGTAGGGAA, the PBM binding z-score is reported as 1.16.
Sequence CGAACTAGGTCACCAGGAGAGTGAAGAGGTTGGA has a PBM binding z-score of -0.347.
Sequence CGAACTAGGTCAAATGACAGTGAAAGGCGACGTA has a PBM binding z-score of 0.892.
CGAACTAGGTCAAAGGACAGTGACAGGCGACGTA was tested, and the PBM binding z-score was 0.339.
For ATAAGTAGGTTAGGGTCATTCAGAAAGTAGGGAA, the PBM binding z-score was 2.72.
CGAACTAGGTCACCAGGACAGTAAAGAGGTTGGA was tested, and the PBM binding z-score was 0.29.
With ATATGTAGGTGAGGGTCATTCAGAAAGTAGGGAA the PBM binding z-score was 2.
For CGAACTAGGTCAGCAGGACAGTGAAGAGGTTGGA, the PBM binding z-score was -0.352.
With CGAACTAGGTCAAAGGACAATGAAAGGCGACGTA the PBM binding z-score was 0.325.
In the case of CGATCTAGGTCAAAGGACAGTGAAAGGCGACGTA, the PBM binding z-score is reported as 0.262.
ATATGTAGGTTAGAGTCATTCAGAAAGTAGGGAA was tested, and the PBM binding z-score was 1.78.
CGAACTAGGTCACCAGGACAGTGAAGAGGTTGGA showed a PBM binding z-score of 0.232.

Source: the supplement of paper PMC6555819
